# Hits are enriched below; roughly 0.97% of the tested compounds scored in any of these assays.
# Mtb betalactam – beta-lactam sensitization of Mtb H37Rv | M. tuberculosis H37Rv growth with meropenem, percent inhibition | inhibition, % at 25 µM | 330,000 tested, 0.27% active; call rule not given here;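 further: growth measured after seven days incubation then overnight dye step; 0% = bacteria only wells and 100% = bacteria with antibiotic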
# RecA splice inh – Mtb RecA intein splicing inhibition | inhibition, % (no concentration beside the values) | cell-free RecA intein splicing, fluorescence | AID 2221 | 290,000 tested, 0.75% active | P9WHJ3; in the data active means inhibition above about 30%;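 further: 0% = vehicle wells and 100% = reference inhibitor control wells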
# TcdB inh – blocks C. difficile toxin B glycohydrolase activity; P18177; TcdB glycohydrolase enzymatic assay, plate reader; inhibition, % at 9.99 µM; 350,000 tested, 0.24% active; AID 652162; in the data active means inhibition above about 10%
# UGM FP inh – inhibitors of M. tuberculosis UDP-galactopyranose mutase | P9WIQ1 | 320,000 tested, 0.06% active | purified UGM, fluorescence polarization probe displacement | inhibition, % at 10 µM | AID 504406; in the data active means inhibition above about 10%, passing the limit was not always enough
# Target sequence (P9WIQ1 whole entry, looked up): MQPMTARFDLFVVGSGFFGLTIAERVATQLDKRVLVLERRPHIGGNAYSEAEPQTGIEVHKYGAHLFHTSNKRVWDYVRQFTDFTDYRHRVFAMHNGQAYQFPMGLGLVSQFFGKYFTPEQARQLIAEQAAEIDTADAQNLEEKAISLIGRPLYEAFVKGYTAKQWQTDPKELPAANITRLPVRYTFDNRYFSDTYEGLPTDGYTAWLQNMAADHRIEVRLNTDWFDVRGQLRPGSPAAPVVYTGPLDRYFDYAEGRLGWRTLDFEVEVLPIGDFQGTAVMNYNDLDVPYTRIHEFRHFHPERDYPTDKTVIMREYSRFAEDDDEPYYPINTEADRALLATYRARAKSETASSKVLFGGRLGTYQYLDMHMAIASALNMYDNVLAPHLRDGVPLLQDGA
# MazF activator – MazEF (E. coli) toxin RNase activation | FAM/BHQ RNA-DNA oligo cleavage fluorescence, 5 h | 350,000 tested, 0.32% active | activation, % at 20 µM | P0AE70; in the data active means activation above about 50%
# Target sequence (P0AE70 whole entry, looked up): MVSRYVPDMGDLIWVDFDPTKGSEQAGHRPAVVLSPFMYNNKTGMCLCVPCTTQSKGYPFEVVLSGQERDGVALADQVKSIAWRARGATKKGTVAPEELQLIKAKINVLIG
# Rv3671c protease – inhibits the M. tuberculosis serine protease Rv3671c; P9WHR9; 320,000 tested, 0.048% active; inhibition, % at 5.96 µM; AID 2606; in the data active means inhibition above about 38%;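 further: extracellular domain of Rv3671c used as enzyme; 0% = enzyme with DMSO and 100% = no enzyme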
# * hit, by the source's call; i = inactive; . = no result shown; + = active, no number; ! = not active in a repeat.
SMILES,Mtb betalactam,RecA splice inh,TcdB inh,UGM FP inh,MazF activator,Rv3671c protease
O=[N+]([O-])c1ccc(NN=Cc2ccc(O)cc2)nc1,.,.,2.9,.,6.5,.
CNC(=O)C[C@H]1CC[C@@H]2[C@H](COc3ccc(NC(=O)c4ccc(OC)cc4)cc3C(=O)N2C)O1,.,.,17.0*,.,.,.
COC(=O)C[C@@H]1CC[C@@H]2[C@@H](COc3ccc(NC(=O)Nc4cccc(C#N)c4)cc3C(=O)N2C)O1,.,.,0.4,.,.,.
COCCNC(=O)c1c(N)n(CCC(C)C)c2nc3ccccc3nc12,97.7,-316.0,.,-1.5,-3.3,-124.4
C[C@@H]1CN([C@@H](C)CO)S(=O)(=O)c2ccc(-c3cccc(C#N)c3)cc2O[C@H]1CN(C)C(=O)Nc1ccccc1F,.,.,0.4,.,.,.
COc1cc(/C=C(\C#N)c2nc3ccccc3[nH]2)ccc1OC(=O)c1ccco1,1.7,-1.7,1.0,-0.6,56.5*,-35.5
C(=N\NC1=Nc2cccc3cccc1c23)/c1ccccn1,.,-7.0,0.8,.,8.7,.
C[C@@H]1CN([C@@H](C)CO)C(=O)c2cc(NC(=O)Cn3cnnn3)ccc2O[C@H]1CN(C)C(=O)Nc1ccc2c(c1)OCO2,.,.,-3.1,.,.,.
Cn1c(=O)c(C(=O)NCc2ccccc2Cl)c(O)c2ccccc21,-4.9,-8.5,1.2,1.5,53.8*,0.9
Cc1nn(CCOc2ccccc2)c(=O)n1-c1ccc(Cl)cc1,3.8,0.5,15.5*,-3.4,7.8,5.6
CC(C)C[C@H](N)c1nnc(S(=O)(=O)Cc2ccc(F)cc2)o1,38.3,33.6*,.,-1.3,4.4,-0.5
O=C(NCCCNc1ccc(C(F)(F)F)cc1[N+](=O)[O-])c1ccc(F)cc1,57.0,-2.7,0.5,2.4,61.5*,-8.2
CC(=O)O[C@@H]1C[C@H]2C(C)(C)C(=O)C=C[C@]2(C)[C@H]2CC[C@@]3(C)[C@H](c4ccoc4)OC(=O)[C@H]4O[C@]43[C@@]21C,80.3,42.3*,-0.9,-2.4,2.1,-9.7
Clc1ccc(CO/N=C(\Cn2ccnc2)c2ccc(Cl)cc2Cl)c(Cl)c1,99.3,32.0*,.,3.2,.,4.8
O=C(/C=C/c1ccc(O)cc1)c1ccccc1,89.9,2.0,15.2*,0.1,-5.0,6.4
O=C(C1CCOCC1)N1C[C@@H]2[C@H](c3ccccc31)[C@H](CO)N2Cc1ccccc1Cl,.,.,-0.8,.,.,.
CCSc1nnnn1-c1ccccc1,1.8,.,1.3,-2.3,0.8,-6.6
CCOC(=O)c1nnc(-c2cccs2)nc1Oc1ccccc1C(=O)OC,-4.6,10.2,.,-1.0,-0.5,-4.9
CCOc1ccccc1-n1c(C)nc2cc(C(=O)O)ccc21,-1.9,1.1,20.1*,-1.8,-2.0,9.4
C[C@H]1CN([C@@H](C)CO)C(=O)c2cc(/C=C/c3ccccc3)cnc2O[C@@H]1CN(C)C(=O)c1cnccn1,.,.,-0.2,.,.,.
Cn1c(SCC(=O)c2cc3ccccc3o2)nnc1-c1ccccc1,0.2,-0.7,11.1*,1.2,25.2,-22.0
CCCNC(=O)N1C[C@@H](O)COC[C@@H]2O[C@@H](CC(=O)N[C@H]3CCN(Cc4ccccc4)C3)CC[C@H]21,.,.,1.3,.,.,.
N#CCCN(C(=O)COC(=O)c1ccc2c(c1)OCO2)c1ccccc1,-8.1,.,0.6,0.9,5.8,1.6
COc1ccc(C)c2sc(NC(=O)c3cccc(N4C(=O)CCC4=O)c3)nc12,-11.6,2.6,-0.3,2.3,-15.3,-8.3
CCOc1ccccc1NC(=O)Cn1nnc(C(=O)NCc2ccc3c(c2)OCO3)c1N,9.7,-1.3,1.4,4.1,65.4*,-7.4
SMILES,Mtb betalactam,RecA splice inh,TcdB inh,UGM FP inh,MazF activator,Rv3671c protease
Cc1cc(C)c(Nc2cc(S(=O)(=O)O)c(N)c3c2C(=O)c2ccccc2C3=O)c(C)c1,18.0,.,.,-2.0,-2.7,44.4*
COc1ccc(N2CCn3c2nc2c3c(=O)n(CCCc3ccccc3)c(=O)n2C)c(OC)c1,-1.9,0.7,.,-1.2,814.2*,-2.7
CCC(=O)N1CC[C@@H]2[C@H]1c1cc(-c3ccc(F)cc3)ccc1N(C)[C@H]2CO,.,.,8.6,.,.,.
Cn1c(/C(C#N)=C(\O)COc2ccc3ccccc3c2)nc2ccccc21,13.3,7.6,0.4,2.7,173.7*,5.8
COc1ccc(/C=C/c2nc3sc4c(c3c(=O)o2)CCC4)cc1,97.7,-1.3,.,3.9,+,8.2
COc1cc2c(cc1OC)C(c1cc(Br)c(OC)c(OC)c1)CC(=O)N2 (configuration not stated),-0.4,-3.2,0.8,-0.9,6.2,.
Cc1cccc(OCC(=O)Nc2ccccc2N2CCCC2)c1C,54.6,-3.0,-0.1,0.1,0.8,5.8
COc1cc2c(cc1N)-c1ccc(N)cc1C2=O,.,.,20.2*,.,12.1,.
Cc1ccccc1NC(=O)c1nc(S(C)(=O)=O)ncc1Cl,90.0,.,1.1,0.9,6.8,3.4
C[C@H](CO)N1C[C@H](C)[C@H](CN(C)CC2CCCCC2)Oc2ccc(NS(C)(=O)=O)cc2CC1=O,.,.,-0.8,.,.,.
O=C(COc1ccc(Br)cc1)NN1C(=O)c2ccccc2C1=O,-13.8,-1.1,0.5,1.2,442.3*,0.2
COc1ccc(S(=O)(=O)N(C)C[C@@H]2OCc3ccccc3-c3ccccc3C(=O)N([C@@H](C)CO)C[C@H]2C)cc1,.,.,0.9,.,.,.
Clc1cccc(/C(Cc2nc3ccccc3[nH]2)=N\Nc2ccccc2)c1,96.2,15.8,0.8,-0.5,60.7*,4.8
CC(=O)c1ccc(Sc2nnnn2-c2ccccc2)c([N+](=O)[O-])c1,97.9,30.9*,0.2,2.0,0.8,1.0
COC(=O)Cc1[nH]n(-c2ccccc2)c(=O)c1C(C)=Nc1ccccc1,2.1,3.5,-0.3,5.6,-1.3,2.7
Cc1ccc(CCNC(=O)c2coc3nc4ccccc4nc23)cc1,-7.7,-0.9,.,3.2,90.2*,-14.4
O=C1Nc2ccccc2S/C1=C/Nc1cccc(Cl)c1,-4.9,1.4,.,-0.7,58.7*,-6.1
COC(=O)c1ccc(NC(=O)Cn2nc(-c3ccncc3)nc2SCC(=O)Nc2nccs2)cc1,-9.1,0.4,.,1.3,55.6*,-54.2
O=S(=O)(Oc1ccccc1-c1ccccc1)c1ccccc1,.,.,12.3*,.,-13.9,.
Cn1c(/C(C#N)=C(\O)c2ccccc2Cl)nc2ccccc21,-3.0,17.0,1.4,-0.7,5.6,3.2
COc1ccc(N=c2oc3c(OC)cccc3cc2C(=O)NCc2ccco2)cc1OC,2.5,.,.,-2.7,343.5*,-2.2
Cc1cc(C)nc(/N=C(\N)Nc2ccccc2-c2ccccc2)n1,96.7,6.2,10.1*,-2.4,15.1,-5.7
